High-throughput results (PubChem)
Gal4-VP16 FLuc = VP16 counterscreen qHTS for inhibitors of ROR gamma transcriptional activity. Potency, µM (titrated, usually from 53.6 µM), for the others: at the highest dose activity, negative = inhibition, most hits filed as inhibitors. Drosophila S2 Gal4-VP16 UAS-luciferase, luminescence, 20 h. 310,000 compounds, 3.5% hits;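 also: Gal4-VP16 expression switched on by copper sulfate through the metallothionein promoter; potency is read from the fitted curve at half-maximal effect; nearly all actives have a fitted effect of over 50% in size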
RORgamma inh = qHTS for inhibitors of ROR gamma transcriptional activity; 310,000 compounds, 5.4% hits; Potency, µM (doses to about 53.6 µM), for inactives: at the highest dose activity change, negative = inhibition, actives largely listed as inhibitors; Nuclear receptor ROR-gamma (Mus musculus), P51450; AID 2551, 2010; Drosophila S2 Gal4-RORgamma UAS-luciferase reporter, 20 h; also: potency is read from the fitted curve at half-maximal effect; nearly all actives have a fitted effect of over 60% in size
Target sequence (P51450 whole entry, looked up, the tested form may be a part): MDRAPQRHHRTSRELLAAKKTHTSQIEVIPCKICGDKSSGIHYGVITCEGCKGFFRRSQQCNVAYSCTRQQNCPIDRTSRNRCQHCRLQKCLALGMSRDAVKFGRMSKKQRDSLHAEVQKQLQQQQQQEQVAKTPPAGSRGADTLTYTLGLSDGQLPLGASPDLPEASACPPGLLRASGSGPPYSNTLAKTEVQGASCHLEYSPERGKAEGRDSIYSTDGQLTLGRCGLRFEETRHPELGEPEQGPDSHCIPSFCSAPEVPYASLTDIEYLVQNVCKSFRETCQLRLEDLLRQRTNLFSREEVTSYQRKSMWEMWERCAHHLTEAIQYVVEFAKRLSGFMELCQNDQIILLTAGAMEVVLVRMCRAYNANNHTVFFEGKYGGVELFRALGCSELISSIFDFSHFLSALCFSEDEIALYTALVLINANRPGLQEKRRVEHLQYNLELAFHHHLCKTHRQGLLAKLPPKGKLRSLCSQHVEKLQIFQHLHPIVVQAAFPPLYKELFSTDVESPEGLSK
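A Gal4/UAS one-hybrid system in insect cells: metallothionein-promoter Gal4–ROR gamma fusion plus Photinus luciferase reporter. Copper sulfate 700 uM final, 20 hr ambient incubation, luminescent detection after 10 min with reagent.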
TDP1 cell noCPT = qHTS for Inhibitors of human tyrosyl-DNA phosphodiesterase 1 (TDP1): qHTS in cells in absence of CPT. DT40 Tdp1-/- hTDP1 cells, no CPT, ATP luminescence, 48 h. Potency, µM (titrated, usually from 46.2 µM), inactives show at the highest dose activity change, negative = growth inhibition, actives largely listed as inhibitors. 420,000 compounds, 15% hits; also: potency is read from the fitted curve at half-maximal effect; nearly all actives have a fitted effect of over 55% in size
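Cells were dispensed at 400 per well, compounds added by pin tool, plates incubated ≥48 hr at 37 °C, then CellTiter-Glo added for 30 min at room temperature before luminescence reading. Line: DT40 Tdp1-/- complemented with hTDP1; camptothecin omitted.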
DT40 TDP1 CPT = qHTS for Inhibitors of human tyrosyl-DNA phosphodiesterase 1 (TDP1): qHTS in cells in presence of CPT; Potency, µM (doses to about 46.2 µM), for inactives: top-dose activity change, negative = growth inhibition, usual class: inhibitors; chicken DT40 Tdp1-/-;hTDP1 cells + 20 nM CPT, ATP luminescence, 48 h; 420,000 compounds, 12% hits; also: potency is read from the fitted curve at half-maximal effect; nearly all actives have a fitted effect of over 55% in size
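Chicken DT40 Tdp1-/- cells stably complemented with human TDP1 were seeded at 400 cells/well in medium containing 20 nM camptothecin, exposed to pin-transferred compounds, and grown at 37 °C for at least 48 hr. Viability was read as ATP luminescence.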
ELG1 repair inh = qHTS screen for small molecules that inhibit ELG1-dependent DNA repair in human embryonic kidney (HEK293T) cells expressing luciferase-tagged ELG1. 330,000 compounds, 2.3% hits. HEK293T ELG1-luciferase reporter, luminescence, 16 h; DNA damage induced by 5-fluorouridine. Potency, µM (titrated, usually from 46.1 µM), inactives show at the highest dose activity change, negative = inhibition, usual class: inhibitors. AID 504467, 2011; also: potency is read from the fitted curve at half-maximal effect; nearly all actives have a fitted effect of over 55% in size
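Quantitative HTS, concentration-response format. 2,000 cells/well co-treated with 5-fluorouridine and compound, 16 hr in 5% CO2 at 37 °C; ONE-Glo luminescence read after 30 min.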
IL1B secr inh = qHTS for Inhibitors of Inflammasome Signaling: IL-1-beta AlphaLISA Primary Screen | activity change, % at 57.5 µM | AID 743279, 2014 | THP-1 LPS/ATP IL-1B secretion, AlphaLISA, 16 h; active compounds read low | 360,000 compounds, 4.7% hits; in the data active = activity change below about -50%; inconclusive = mostly about -30% to -49%
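THP-1 cells pretreated 1 hr with compounds (up to 57.5 uM final), then stimulated with LPS (250 ng/mL final) plus ATP (1.25 mM final); secreted IL-1B measured by AlphaLISA after 16 hr, decreased signal indicating inhibition.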
An asterisk follows results filed as active; u = inconclusive; x = no result shown; [ ] = remark or other dose. Only some compounds are listed: those with a hit (about 21% of all), similar ones and a draw of the others. Unless noted, calls follow the shape of the dose curve; as a rule, active = well fitted curve in the direction sought with a large enough effect; inconclusive = small, poorly fitted or top-dose-only effect, or another doubt; inactive = no such curve, though single readings can be large; an effect the other way counts as inactive or inconclusive. % is scaled to controls: 0 for no effect and ±100 for the full control effect.

SMILES	Gal4-VP16 FLuc	RORgamma inh	TDP1 cell noCPT	DT40 TDP1 CPT	ELG1 repair inh	IL1B secr inh
Cc1ccccc1NC(=O)C1CC(Cl)=CCC1C(=O)O (stereo not drawn)	-5%	-5%	13µM*	u	-1%	3
COc1ccc(C2=NS(=O)(=O)N(C)C(C(=O)Nc3ccc(C)cc3)=C2)cc1	-11%	u	21µM*	u	-2%	-24
CCCCC[C@@H](C)N1C[C@@H](COCc2ccccc2)Oc2cc(N3CCC[C@H]3CO)ccc2S1(=O)=O	x	x	u	u	x	0
Cc1ccccc1N(CC(=O)NC1CCCC1)C(=O)c1oc(C(C)(C)C)cc1C	-21%[0.365 µM]	-40%	14µM*	16µM*	0%	u
COc1ccccc1CNc1nc(NCc2ccc(NC(C)=O)cc2)c2sccc2n1	x	x	-29%	u	x	-9
Cc1cccc(C)c1-n1nnnc1C(c1ccccc1OC(F)(F)F)N1CCN(C/C=C/c2ccccc2)CC1 (stereo not drawn)	x	x	21µM*	u	x	32
O=C1C(=NO)CCc2ccccc21	x	x	21µM*	21µM*	x	-78*
O=[N+]([O-])c1ccc(N2CCN(c3ccc([N+](=O)[O-])cc3CO)CC2)c(CO)c1	6.3µM*	u	2.9µM*	2.3µM*	u	-24
COC(=O)N/N=C/c1cn(Cc2ccccc2Cl)c2ccccc12	2%	32%	21µM*	18µM*	-14%	-27
COc1ccc(-c2c(C)nn3c4c(cnc23)C(=O)CC(c2ccc(C)cc2)C4)cc1 (stereo not drawn)	x	x	-4%	-6%	x	x
CN1CCN(CC(O)COc2ccccc2)CC1 (stereo not drawn)	-6%	-24%	-2%	2%	7%	30
N#Cc1ccsc1NC(=O)c1ccccn1	5µM*	2.8µM*	u	u	u	-11
CCCNC(=O)c1ccc(N2CCC3(CC2)CC(c2ccccc2)=NO3)c(NC(=O)c2ccco2)c1	-6%	33%	16µM*	18µM*	5.8µM*	-15
CN(C)S(=O)(=O)c1ccc(C(=O)NC2CC(=O)N(c3ccc4c(c3)OCCO4)C2)cc1 (stereo not drawn)	x	x	-23%	2%	x	x
CCCCCCOC(=O)c1ccc(N)cc1	-16%	3%	1%	-6%	u	-28
CCOc1cccc2cc(-c3csc(NC(=O)CCC(=O)N4CCC(C)CC4)n3)c(=O)oc12	0%	-16%	16µM*	u	17%	-2
CCOc1ccc(CCNC(=O)C2Cc3ccccc3N2C(=O)CC)cc1 (stereo not drawn)	x	x	-23%	-27%	x	x
CN1CCN(S(=O)(=O)Cc2ccc(Cl)cc2)CC1	-4%	-4%	-2%	-24%	7%	9
CCCCNC(=O)C(c1ccc(OCC(=O)OC)c(C(=O)OC)c1)N(CCC1=CCCCC1)C(=O)CCCCCN1C(=O)NC(c2ccc(-c3ccccc3)cc2)C(C(=O)OCc2ccccc2)=C1C (stereo not drawn)	2%	3%	x	x	x	x
CCCN1CCC(=O)N(CCN=[N+]=[N-])CC1	-2%	-1%	0%	-13%	12%	6
O=C(COC(=O)c1cc(-c2cccs2)nc2ccccc12)c1ccc(Br)cc1	x	x	u	-17%	x	x
Cc1ccccc1CNC(=O)c1cccc(NC(=O)N2CCSc3ncccc32)c1	x	x	16µM*	18µM*	x	x
Cc1ccc(-n2c(=O)c3c4c(sc3n(CC(=O)Nc3ccccc3C)c2=O)CCCCC4)cc1C	x	x	-3%	10%	x	x
CC1=C(C(=O)Nc2cccnc2)C(c2ccc(Cl)cc2)n2nc(-c3ccccc3)nc2N1 (stereo not drawn)	x	x	u	16µM*	x	x
Cc1ccccc1NC(=O)CCC(=O)N/N=C/c1cc([N+](=O)[O-])ccc1O	u	4µM*	16µM*	u	u	23
SMILES	Gal4-VP16 FLuc	RORgamma inh	TDP1 cell noCPT	DT40 TDP1 CPT	ELG1 repair inh	IL1B secr inh
Cc1ccc(N/C(C(Cl)=C(Cl)Cl)=C(/Cl)[N+](=O)[O-])c(C)c1	-13%	u	16µM*	23µM*	-23%	-18
COc1ccc(F)cc1S(=O)(=O)n1nc(C)cc1C	-7%	-11%	-5%	-17%	-1%	-1
COc1ccccc1-c1nccc(NCc2cccc(C)c2)n1	u	11%	10µM*	16µM*	x	x
Cc1ccc(S(=O)(=O)N2CCCN(C)c3nc4ccccc4nc32)cc1	x	x	16µM*	u	u	-2
C#CCNCCS(=O)(=O)N(Cc1ccc(Br)cc1)[C@@H](C)C(=O)O	x	x	-3%	11%	7%	21
CN(C)c1ccc(CNC(=O)CCCN2C(=O)c3cccnc3Oc3ccc(Cl)cc32)cc1	x	x	u	18µM*	x	x
COc1ccc(C(C)(O)c2nc(-c3ccc(OC)nc3)cs2)cc1 (stereo not drawn)	x	x	u	u	x	94
CCOC(=O)N1CCN(C(=O)c2sc3nc(-c4ccc(F)cc4)cn3c2C)CC1	3%	-11%	u	u	21µM*	-24
CC1(C)CC(=O)C(C(C2=C(O)CC(C)(C)CC2=O)c2cccc(O)c2)C(=O)C1 (stereo not drawn)	-16%	-13%	0%	-16%	-3%	13
COc1cc(C(=O)Nc2ccccc2C(=O)NCc2cccnc2)cc(OC)c1OC	11%	-1%	u	1%	u	-58*
Nc1[nH]c(C(=O)c2ccccc2)c(-c2ccccc2C(F)(F)F)c1C(=O)NCCc1cccs1	x	x	-13%	-7%	x	0
OC[C@@H]1CN(Cc2ccc(Cl)cc2)C[C@H](n2cnc3c(NC4CCC4)ncnc32)O1	x	x	u	u	x	-85*
CCN1CCN(c2ncc(C(=O)Nc3c(F)cc(F)cc3Br)c3ccccc23)CC1	-1%	7%	16µM*	14µM*	u	-12
Cc1nc2nncn2c(NCc2ccc(F)cc2)c1C	x	x	4.1µM*	5.2µM*	x	x
O=C(CSc1cn(CC(=O)N2CCCCC2)c2ccccc12)NCC1CCCO1 (stereo not drawn)	0%	14%	-13%	-5%	-12%	-21
COc1ccc(S(=O)(=O)N2CC3CCCN3c3cc(C(F)(F)F)ccc32)cc1 (stereo not drawn)	-12%	-1%	u	21µM*	12%	-11
